Shown are actives, neighbours in structure and some others; about 12% of the full set was active somewhere.
HP1b chromo inh: HTS for Inhibitors of HP1-beta Chromodomain Interactions with Methylated Histone Tails; Chromobox protein homolog 1 (Homo sapiens), P83916; AlphaScreen HP1-beta / biotin-H3K9me3 peptide binding; Potency, µM (doses to about 114 µM), actives largely listed as inhibitors; 0.56% of 390,000 active; AID 540317, 2011; also: nearly all actives have a fitted effect of over 70% in size
Target sequence (P83916 whole entry, looked up): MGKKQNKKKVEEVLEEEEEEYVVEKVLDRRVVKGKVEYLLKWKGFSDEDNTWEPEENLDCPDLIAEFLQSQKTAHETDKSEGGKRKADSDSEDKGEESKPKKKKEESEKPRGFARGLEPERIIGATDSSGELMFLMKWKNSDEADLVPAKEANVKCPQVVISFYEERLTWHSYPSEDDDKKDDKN
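Compound inhibition of the preformed complex between 50 nM HP1-beta and 50 nM biotinylated H3K9me3 peptide was read by AlphaScreen. Buffer was PBS pH 7.4 with 0.01% Tween-20. Incubations ran 30 min at room temperature, with 10 ug/mL donor/acceptor beads.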
BAZ2B block: qHTS Assay for Inhibitors of BAZ2B; Bromodomain adjacent to zinc finger domain protein 2B (Homo sapiens), Q9UIF8; AlphaScreen BAZ2B-H3K14Ac peptide displacement; 4.4% of 360,000 active; Potency, µM (highest dose often 114 µM), usual class: inhibitors; AID 504333, 2011; also: nearly all actives have a fitted effect of over 60% in size
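Multi-concentration screen (max 110 uM) measuring displacement of acetylated histone H3 peptide from BAZ2B by AlphaScreen, using 50 nM protein, 50 nM peptide and 10 ug/mL streptavidin donor plus Ni-chelate acceptor beads.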
Sfp inh: qHTS Assay for Inhibitors of Bacillus subtilis Sfp phosphopantetheinyl transferase (PPTase); 3.5% of 310,000 active; 4'-phosphopantetheinyl transferase ffp (Bacillus subtilis), Q9F4F7; Potency, µM, hits mostly inhibitors; AID 1490, 2009; Biochemical Sfp PPTase activity, qHTS;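 also: the enzyme is Sfp with the accession as filed and its product quenches rhodamine fluorescence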
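After 15 min at room temperature with compound, 15 nM Sfp received 5 uM rhodamine-CoA plus 12.5 uM BHQ-2-ybbR (50 mM Hepes pH 7.6, 10 mM MgCl2). Rate came from the fluorescence difference over 30 min, ex 525/em 598 nm.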
JMJD2A Tudor inh: qHTS Assay for Inhibitors of JMJD2A-Tudor Domain; Potency, µM (doses to about 114 µM), actives largely listed as inhibitors; Lysine-specific demethylase 4A (Homo sapiens), O75164; 4.4% of 390,000 active; AID 504339, 2011; AlphaScreen JMJD2A-Tudor / H3K4me3 peptide binding; also: nearly all actives have a fitted effect of over 50% in size
L3MBTL1 inh: qHTS Assay for the Inhibitors of L3MBTL1; Lethal(3)malignant brain tumor-like protein 1 (Homo sapiens), Q9Y468; AlphaScreen L3MBTL1–H3K9me1 peptide binding; 0.66% of 230,000 active; Potency, µM (top dose mostly 57.1 µM), actives largely listed as inhibitors; also: nearly all actives have a fitted effect of over 60% in size
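L3MBTL1 (50 nM) pre-complexed 30 min with biotinylated H3(1-15)K9me1 peptide (75 nM), then compounds added for 30 min at room temperature; AlphaScreen streptavidin donor/nickel chelate acceptor beads (10 ug/mL final) read after 30 min dark incubation.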
G9a block: qHTS Assay for Inhibitors of Histone Lysine Methyltransferase G9a | G9a H3K9 monomethylation, AlphaScreen, 2 h | Histone-lysine N-methyltransferase EHMT2 (Homo sapiens), Q96KQ7 | AID 504332, 2011 | Potency, µM (series often up to 102 µM), actives largely listed as inhibitors | 8.8% of 350,000 active; also: nearly all actives have a fitted effect of over 75% in size
Target sequence (Q96KQ7 913-1193 limits assumed): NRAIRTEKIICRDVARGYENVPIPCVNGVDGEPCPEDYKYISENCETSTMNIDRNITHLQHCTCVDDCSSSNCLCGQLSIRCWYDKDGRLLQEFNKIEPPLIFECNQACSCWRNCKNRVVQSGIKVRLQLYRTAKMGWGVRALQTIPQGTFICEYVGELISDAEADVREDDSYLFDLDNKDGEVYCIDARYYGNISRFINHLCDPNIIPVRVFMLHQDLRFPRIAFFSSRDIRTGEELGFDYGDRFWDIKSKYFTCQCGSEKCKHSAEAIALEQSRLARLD
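Methyltransferase reactions run at room temperature for 2 h (20 nM enzyme, 500 nM biotin-H3K9 peptide, 20 uM SAM) after a 15 min compound preincubation; product detected by AlphaScreen beads and anti-H3K9me1 antibody.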
Numbers stand for hits; . = inactive; ? = inconclusive; / = no result given; [ ] = remark or other dose. Calls follow the shape of the dose curve; as a rule, active = well fitted curve in the direction sought with a large enough effect; inconclusive = small, poorly fitted or top-dose-only effect, or another doubt; inactive = no such curve, though single readings can be large; an effect the other way counts as inactive or inconclusive.

SMILES | HP1b chromo inh | BAZ2B block | Sfp inh | JMJD2A Tudor inh | L3MBTL1 inh | G9a block
CC1=C(C(=O)Nc2ccccc2)C(c2ccc(C(=O)O)cc2)n2nc(SCC(=O)c3ccc(C)cc3)nc2N1 (configuration not stated) | ? | . | / | ? | / | .
Cc1ccc(CNC(=O)Cn2ccn(-c3cc(C)cc(C)c3)c(=O)c2=O)cc1 | . | . | / | . | / | ?
COc1ccc(-c2nc(SCCOc3cc(C)ccc3C(C)C)n3[nH]c(=O)cc3n2)cc1 | . | . | / | . | / | .
Cc1ccc(Nc2nc(-c3c(C)n(C)n(-c4ccccc4)c3=O)c(C)s2)cc1 | . | ? | . | ? | . | 50.1µM
CC1CCN(S(=O)(=O)c2ccc(C(=O)Nc3nnc(-c4ccco4)o3)cc2)CC1 | . | ? | . | . | / | /
COc1cccc(Cn2c(=O)c(-c3cccs3)nc3cnc(OCc4ccccc4)nc32)c1 | / | / | . | / | / | .[0.501 µM]
COc1ccc2[nH]c3c(c2c1)CCN1C(=O)N([C@@H](C)C(=O)NC2CCN(Cc4ccccc4)CC2)C(=O)[C@]31C | . | 50µM | . | ? | / | /
COc1ccc(CC(=O)Nc2ccc(OC)c(NC(=O)c3ccco3)c2)cc1 | . | . | . | . | . | 50.1µM
CC(C)CCC(CCNCc1ccccn1)c1ccc(Cl)cc1 (configuration not stated) | ? | ? | ? | 79µM | / | .
Cc1ccc2nc(N(CCN(C)C)C(=O)c3ccc4ccccc4c3)sc2c1 | . | ? | ? | 45µM | / | 40µM
COc1ccc(C2Nc3ccccc3C(=O)N2c2cccc3ccccc23)cc1COc1c(C)cccc1C (configuration not stated) | . | / | / | . | / | /
CCc1ccc(N=C2NC(=O)CC(C(=O)Nc3ccc(OC)cc3)S2)cc1 (configuration not stated) | . | . | / | ? | / | ?
Cc1cc2n(n1)C(c1ccccc1)Nc1ccccc1-2 (configuration not stated) | . | . | . | . | . | .
CCNc1ccc(N=Nc2c(C)n(C)n(-c3ccccc3)c2=O)cc1 | . | 32µM | . | . | . | ?
COc1ccc(CN(CCCN)c2ccc(Br)cn2)cc1 | . | / | / | . | / | /
CC1=C(C(=O)Nc2ccc(F)cc2)C(c2ccncc2)C2=C(CCCC2=O)N1 (configuration not stated) | . | . | . | . | . | .
COc1ccc(OC)c(NC(=O)c2c(NCc3cccs3)sc3c2CCCCC3)c1 | . | 22µM | / | ? | / | 11µM
CCN(C(=O)CN1C(=O)COc2ccc(S(=O)(=O)N3CCOCC3)cc21)c1cccc(C)c1 | . | . | / | . | / | .
COc1cc(/C=C(\NC(=O)c2ccccc2)C(=O)NC(C(=O)O)c2ccccc2)cc(OC)c1OC (configuration not stated) | . | . | . | . | . | 39.8µM
CCOc1ccc(C(=O)Nc2ccccc2NC(C)=O)cc1OCC | . | . | . | . | . | .
Clc1ccc2c(c1)NC(c1ccncc1)=NC(c1cccs1)=N2 | . | ? | / | ? | / | 28.2µM
O=C(c1cnc(N2CCOCC2)c2ccccc12)N1CCN(c2ccccc2F)CC1 | . | . | / | . | / | .
COc1ccc(NC(=O)COc2ccc(/C=C/c3cccc[n+]3C)cc2OC)cc1 | . | . | . | . | / | .
COc1cc(N2CCCC2)c(OC)cc1/C=C1/NC(=S)NC1=O | . | ? | . | . | . | 22.4µM
OC(c1ccc2c(c1)OCO2)c1nccc2ccccc12 (configuration not stated) | . | . | . | ? | . | 45µM
SMILES | HP1b chromo inh | BAZ2B block | Sfp inh | JMJD2A Tudor inh | L3MBTL1 inh | G9a block
COc1ccc(N2CCN(C(c3ccc(F)cc3)c3sc4nc(-c5ccco5)nn4c3O)CC2)cc1 (configuration not stated) | ? | 39.8µM | / | ? | / | ?
CCn1c(-c2csc3c2CCC(C)C3)n[nH]c1=S (configuration not stated) | . | . | . | 35µM | . | 6.3µM
COc1cccc(NC(=O)C2CCCN2S(=O)(=O)c2ccc3nc(-c4ccccc4)[nH]c3c2)c1 (configuration not stated) | . | . | / | . | / | .
Cn1cnc(S(=O)(=O)N2CCC(C(=O)NCc3ccc(F)cc3)CC2)c1 | . | . | / | . | / | .
N#C/C(=C/c1ccc(Br)o1)C(N)=S | / | ? | 35.5µM | / | . | 31.6µM
Cc1ccc(-c2noc(-c3nnn(CC(=O)Nc4cc(Cl)ccc4C)c3N)n2)cc1 | . | . | / | . | / | .
O=C(CCCN1C(=O)/C(=C/c2cccs2)SC1=S)Nc1ccc(O)c(C(=O)O)c1 | / | ? | ? | / | . | 45µM
Cc1c(Cl)cccc1Nc1nc(NCCO)c2ccccc2n1 | . | . | . | . | / | 79.4µM
O=C(NCCOCCO)C(=O)Nc1c2c(nn1-c1ccc(F)cc1)CSC2 | . | . | / | . | / | 13µM
Cc1c(C(=O)N2CCCCCC2)c(S(=O)(=O)Nc2cccc(C#N)c2)c(C)n1C | . | . | / | . | / | .
COc1cc(OC)c(NC(=O)CSC2=Nc3ccccc3N=C(c3ccc(F)cc3)C2)cc1Cl | . | ? | / | . | / | .
COc1ccc2[nH]c(=O)c(CN(C(=O)c3ccccn3)C3CCCCC3)cc2c1 | . | . | . | . | . | 28.2µM
Cc1ccccc1NC(=O)CN1C(=O)S/C(=C/c2cccnc2)C1=O | . | . | . | . | / | .
O=C(O)C(SC(C(=O)O)c1ccccc1)c1ccccc1 (configuration not stated) | . | / | / | 56µM | / | /
COCCCN1CN(S(=O)(=O)c2ccc(Cl)cc2)c2nc3ccccc3nc21 | . | . | . | . | . | 28µM
O=C(NN1C(=O)C2C3C=CC(O3)C2C1=O)c1cccc(O)c1 (configuration not stated) | . | . | 45µM | . | . | 7.9µM
Cc1ccc(Nc2c(-c3ccncc3)nc3ccc(C)cn23)cc1 | . | . | / | . | / | .
O=C1NCCCC1C(=O)N/N=C/c1cc([N+](=O)[O-])ccc1O (configuration not stated) | . | 50.1µM | . | 39.8µM | . | .[12.7 µM]
CCCn1nc(C(=O)Nc2ccc3nc(N4CCOCC4)sc3c2)ccc1=O | . | . | / | . | . | 50µM
COCCCN1CN(S(=O)(=O)c2cccs2)c2nc3ccccc3nc21 | . | . | . | . | . | 12.6µM
COCc1nc2ccccc2n1CCOc1cccc(C)c1 | . | . | / | . | / | .
COc1ccc(C2Nc3ccccc3C(=O)N2Cc2ccccc2)cc1OCc1ccc(NC(C)=O)cc1 (configuration not stated) | / | / | / | . | / | /
COc1ccc(C(=O)NCc2nnc(SCC(=O)N3CCCCC3)o2)cc1OC | . | . | . | . | / | 79µM
O=C(NCc1ccco1)c1ccc2nc3sc4c(c3c(=O)n2c1)CCCC4 | / | . | 10µM | / | . | ?
CCOc1ccccc1N1CCN(C/C=C/c2ccc(N(C)C)cc2)CC1 | 25.1µM | 5.62µM | . | 5.62µM | / | 10µM
Oc1ccccc1C1C=C(c2ccc3c(c2)OCO3)NC(c2cccc(F)c2)N1 (configuration not stated) | . | / | / | ? | / | /
O=C(Nc1cccc2[nH]ncc12)NS(=O)(=O)c1ccccc1 | . | ? | . | . | / | 40µM
COc1cc2c(cc1OC)C(COc1ccc3c(C)cc(=O)oc3c1)N(C(=O)Cc1ccccc1)CC2 (configuration not stated) | . | . | / | . | / | .
Cc1ccc(Nc2nc(N)nc(CN3CCCCCC3)n2)cc1 | . | 11.2µM | . | 50.1µM | ? | ?
CCc1nc2nc(C)c(NS(=O)(=O)c3ccc(C)cc3)c(=O)n2[nH]1 | . | . | / | . | / | .
